According to the supplement of paper PMC4466140:

B1: unnamed (peptide)
chain: TTAPALPSLPPPPLL

Biological target: AgAbp1
Test: SPOT peptide array binding signal intensity (averaged, normalized) (arbitrary units (background-subtracted, floor 0; scale differs between SH3 domains)); higher = stronger binding of the SH3 domain to the peptide
Method in brief: (§1)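 Spot intensities were captured after detection with anti-GST antibody, an HRP-linked anti-mouse secondary and luminol, and quantified with Genespotter. The probes were GST-fused SH3 domains from four yeast species, produced in E. coli BL21(DE3), purified on glutathione Sepharose and incubated at 10 μg/ml overnight at 4°C on cellulose-bound synthetic 15-mer peptides with cysteines replaced by serines. Binding signal is the normalized, background-subtracted spot intensity averaged over replicates, and its arbitrary units differ between domains.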

| Binder | SPOT peptide array binding signal intensity |
| --- | --- |
| B1 | 0.5 |

Biological target: AgBbc1
Test: as above
Method in brief: as §1

| Binder | SPOT peptide array binding signal intensity |
| --- | --- |
| B1 | ≤ 0 |

Biological target: AgBem1-D1
Test: as above
Method in brief: as §1

| Binder | SPOT peptide array binding signal intensity |
| --- | --- |
| B1 | ≤ 0 |

Biological target: AgBzz1-D1
Test: as above
Method in brief: as §1

| Binder | SPOT peptide array binding signal intensity |
| --- | --- |
| B1 | 22 |

Biological target: AgBzz1-D2
Test: as above
Method in brief: as §1

| Binder | SPOT peptide array binding signal intensity |
| --- | --- |
| B1 | 25 |

Biological target: AgCyk3
Test: as above
Method in brief: as §1

| Binder | SPOT peptide array binding signal intensity |
| --- | --- |
| B1 | ≤ 0 |

Biological target: AgFus1
Test: as above
Method in brief: as §1

| Binder | SPOT peptide array binding signal intensity |
| --- | --- |
| B1 | ≤ 0 |

Biological target: AgHof1
Test: as above
Method in brief: as §1

| Binder | SPOT peptide array binding signal intensity |
| --- | --- |
| B1 | 1690 |

Biological target: AgHse1
Test: as above
Method in brief: as §1

| Binder | SPOT peptide array binding signal intensity |
| --- | --- |
| B1 | ≤ 0 |

Biological target: AgLsb1
Test: as above
Method in brief: as §1

| Binder | SPOT peptide array binding signal intensity |
| --- | --- |
| B1 | ≤ 0 |

Biological target: AgLsb4
Test: as above
Method in brief: as §1

| Binder | SPOT peptide array binding signal intensity |
| --- | --- |
| B1 | ≤ 0 |

Biological target: AgMyo5
Test: as above
Method in brief: as §1

| Binder | SPOT peptide array binding signal intensity |
| --- | --- |
| B1 | 3050 |

Biological target: AgNbp2
Test: as above
Method in brief: as §1

| Binder | SPOT peptide array binding signal intensity |
| --- | --- |
| B1 | ≤ 0 |

Biological target: AgRvs167
Test: as above
Method in brief: as §1

| Binder | SPOT peptide array binding signal intensity |
| --- | --- |
| B1 | 0.667 |

Biological target: AgSho1
Test: as above
Method in brief: as §1

| Binder | SPOT peptide array binding signal intensity |
| --- | --- |
| B1 | ≤ 0 |

Biological target: AgSla1-D1-D2
Test: as above
Method in brief: as §1

| Binder | SPOT peptide array binding signal intensity |
| --- | --- |
| B1 | ≤ 0 |

Biological target: AgSla1-D3
Test: as above
Method in brief: as §1

| Binder | SPOT peptide array binding signal intensity |
| --- | --- |
| B1 | 3 |

Biological target: CaAbp1-D1
Test: as above
Method in brief: as §1

| Binder | SPOT peptide array binding signal intensity |
| --- | --- |
| B1 | 5 |

Biological target: CaAbp1-D2
Test: as above
Method in brief: as §1

| Binder | SPOT peptide array binding signal intensity |
| --- | --- |
| B1 | 21 |

Biological target: CaBbc1
Test: as above
Method in brief: as §1

| Binder | SPOT peptide array binding signal intensity |
| --- | --- |
| B1 | 3 |

Biological target: CaBem1-D1
Test: as above
Method in brief: as §1

| Binder | SPOT peptide array binding signal intensity |
| --- | --- |
| B1 | ≤ 0 |

Biological target: CaBzz1-D1
Test: as above
Method in brief: as §1

| Binder | SPOT peptide array binding signal intensity |
| --- | --- |
| B1 | 3.5 |

Biological target: CaBzz1-D2
Test: as above
Method in brief: as §1

| Binder | SPOT peptide array binding signal intensity |
| --- | --- |
| B1 | ≤ 0 |

Biological target: CaCyk3
Test: as above
Method in brief: as §1

| Binder | SPOT peptide array binding signal intensity |
| --- | --- |
| B1 | ≤ 0 |

Biological target: CaFus1
Test: as above
Method in brief: as §1

| Binder | SPOT peptide array binding signal intensity |
| --- | --- |
| B1 | ≤ 0 |

Biological target: CaHof1
Test: as above
Method in brief: as §1

| Binder | SPOT peptide array binding signal intensity |
| --- | --- |
| B1 | 873 |

Biological target: CaHse1
Test: as above
Method in brief: as §1

| Binder | SPOT peptide array binding signal intensity |
| --- | --- |
| B1 | 5.75 |

Biological target: CaLsb1
Test: as above
Method in brief: as §1

| Binder | SPOT peptide array binding signal intensity |
| --- | --- |
| B1 | 0.5 |

Biological target: CaLsb4
Test: as above
Method in brief: as §1

| Binder | SPOT peptide array binding signal intensity |
| --- | --- |
| B1 | ≤ 0 |

Biological target: CaMyo5
Test: as above
Method in brief: as §1

| Binder | SPOT peptide array binding signal intensity |
| --- | --- |
| B1 | 1950 |

Biological target: CaNbp2
Test: as above
Method in brief: as §1

| Binder | SPOT peptide array binding signal intensity |
| --- | --- |
| B1 | ≤ 0 |

Biological target: CaRvs167
Test: as above
Method in brief: as §1

| Binder | SPOT peptide array binding signal intensity |
| --- | --- |
| B1 | 1 |

Biological target: CaRvs167-3
Test: as above
Method in brief: as §1

| Binder | SPOT peptide array binding signal intensity |
| --- | --- |
| B1 | 1 |

Biological target: CaSho1
Test: as above
Method in brief: as §1

| Binder | SPOT peptide array binding signal intensity |
| --- | --- |
| B1 | ≤ 0 |

Biological target: CaSla1-D1-D2
Test: as above
Method in brief: as §1

| Binder | SPOT peptide array binding signal intensity |
| --- | --- |
| B1 | ≤ 0 |

Biological target: CaSla1-D3
Test: as above
Method in brief: as §1

| Binder | SPOT peptide array binding signal intensity |
| --- | --- |
| B1 | 0.25 |

Biological target: ScAbp1
Test: as above
Method in brief: as §1

| Binder | SPOT peptide array binding signal intensity |
| --- | --- |
| B1 | 1 |
